Results filed as inconclusive are left out. Calls of active or inactive are those of the source. Calls come from the whole dose curve; as a rule, active = well fitted inhibition curve with a large enough effect in the repeat runs; inconclusive = weak or mixed curves; inactive = no such curve, though single readings can be large or run the other way.
These compounds were tested against Cytochrome P450 2C9 (Homo sapiens) (UniProt P11712) (assay: Cytochrome P450 Family 2 Subfamily C Member 9 (CYP2C9) small molecule antagonists: luciferase reporter qHTS assay (AID 1671198; note: nearly all actives have a fitted effect of over 50% in size)). Settings: P450-Glo CYP2C9 enzyme assay, luciferin luminescence; series mostly up to 115 µM; activity change, negative = inhibition: at the top concentration.
Sequence of Cytochrome P450 2C9 (Homo sapiens) (P11712 whole entry, looked up): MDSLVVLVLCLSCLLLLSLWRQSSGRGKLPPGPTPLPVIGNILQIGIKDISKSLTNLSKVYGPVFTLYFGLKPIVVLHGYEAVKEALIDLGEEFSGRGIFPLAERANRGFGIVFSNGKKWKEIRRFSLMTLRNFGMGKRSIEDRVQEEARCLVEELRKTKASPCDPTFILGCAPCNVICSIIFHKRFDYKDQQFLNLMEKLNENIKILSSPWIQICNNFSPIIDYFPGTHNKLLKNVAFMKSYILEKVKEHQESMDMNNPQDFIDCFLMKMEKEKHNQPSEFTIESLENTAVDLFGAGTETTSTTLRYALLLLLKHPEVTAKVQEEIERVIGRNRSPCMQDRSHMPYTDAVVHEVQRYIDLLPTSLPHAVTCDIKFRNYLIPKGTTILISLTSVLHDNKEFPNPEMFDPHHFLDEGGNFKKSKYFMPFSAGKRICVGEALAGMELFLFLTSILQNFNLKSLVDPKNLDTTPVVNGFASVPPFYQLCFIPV
Excerpt: U.S. Tox21 Program National Center for Advancing Translational Sciences [NCATS] U.S. Environmental Protection Agency [EPA] National Institutes of Environmental Health Sciences [NIEHS] National Toxicology Program [NTP] U.S. Food and Drug Administration [FDA] Tox21 Assay Overview: Cytochrome P450 (CYP) enzymes are membrane-bound hemeproteins that play a key role in metabolism of drugs and xenobiotics. Evaluation of the effect of chemicals on CYP isozymes is useful to minimize the adverse drug reactions and toxicities in drug development process. Tox21 chemicals were tested for their effect on CYP enzyme activities by using P450-Glo (TM) screening systems (Promega Corporation, Madison, WI). These systems provide a luminescent method containing proluciferin substrates and are converted to luciferin products by CYP isozymes. The luciferin products formed are detected with a luciferin detection reagent, and the amount of light produced is proportional to CYP activity. P450-Glo (TM) CYP2C9 screening system (Catalog. No. V9790) was used to detect the compounds that interfere in CYP2C9 activity.
Tox21 Assay Protocol Summary: Two ul of enzyme-substrate mix was dispensed into medium binding white/solid 1536-well plates (Greiner Bio-One North America Inc., Monroe, NC) using a BioRaptr Flying Reagent Dispenser (FRD, Beckman Coulter, Brea, CA). […] The assay plates were incubated at room temperature for 10 min. Then 2 ul of NADPH regeneration solution was added to each well of the assay plates using an FRD and incubated at 37C for 1 h. The reaction was stopped by adding 4 ul of detection reagent using an FRD and after 20 min incubation at room temperature the luminescence signal was measured using a ViewLux plate reader (Perkin Elmer, Shelton, CT). Data were expressed as relative luminescence units.
% is set by controls: 0 for no effect and ±100 for the full control effect; potency is the fitted concentration of half-maximal effect.

Row | Structure (SMILES) | activity change, negative = inhibition | Potency
1 | CCCn1cc[n+](C)c1C | -14.4% (inactive) | –
2 | O=C(O)CC(C(=O)O)S(=O)(=O)O (stereo not given) | -18.2% (inactive) | –
3 | O=C(O)CNC(=O)c1ccc(CO)o1 | 9.84% (inactive) | –
4 | CNCCO | -5.84% (inactive) | –
5 | O=S(=O)(O)c1cc(O)c(O)c(S(=O)(=O)O)c1 | -1.96% (inactive) | –
6 | CC(C#N)(CCC(=O)O)N=NC(C)(C#N)CCC(=O)O (stereo not given) | -11.1% (inactive) | –
7 | CC(COc1ccccc1)NN (stereo not given) | 5.14% [at 53 µM] (inactive) | –
8 | CC1OC1C1CCC2(C)OC2C1 (stereo not given) | -19.8% (inactive) | –
9 | Clc1cc(Cl)c(Cl)nc1Cl | 10.1% (inactive) | –
10 | CC1=CCC(O)(C(C)C)CC1 (stereo not given) | -7.91% (inactive) | –
11 | COc1cccc(OC)c1C(=O)N[C@@H]1C(=O)N2[C@@H]1SC(C)(C)[C@@H]2C(=O)O | 3.07% [at 53 µM] (inactive) | –
12 | CC(=O)c1ccc2ccccc2c1 | -8.51% (inactive) | –
13 | O=[N+]([O-])c1ccc(/C=N\O)o1 | -13.3% [at 53 µM] (inactive) | –
14 | [O-][n+]1cccc(CO)c1 | 11.4% [at 53 µM] (inactive) | –
15 | CC(C)=CCC/C(C)=C/C#N | -7.54% (inactive) | –
16 | CC1CCC(CO)CC1 (stereo not given) | 0.759% (inactive) | –
17 | O=C(O)CNC(=O)c1ccccc1 | -14.6% [at 53 µM] (inactive) | –
18 | CO[C@@]1(NC(=O)CSC[C@@H](N)C(=O)O)C(=O)N2C(C(=O)O)=C(CSc3nnnn3C)CS[C@@H]21 | 0.0276% [at 53 µM] (inactive) | –
19 | Cc1cccc(C)c1NC(=O)CC12CCCN1CCC2 | -16.9% [at 53 µM] (inactive) | –
20 | CC1=CC(=O)[C@H]2C[C@@H]1C2(C)C | -14.7% (inactive) | –

Row | Structure (SMILES) | activity change, negative = inhibition | Potency
21 | CCO[Si](OCC)(OCC)c1ccccc1 | -19.2% (inactive) | –
22 | Cc1onc(-c2c(Cl)cccc2Cl)c1C(=O)Cl | – | 17.4 µM (active)
23 | CCN(Cc1ccccc1)c1ccccc1 | – | 35.1 µM (active)
24 | CC(=O)N[C@H]1[C@H]([C@H](O)[C@H](O)CO)OC(C(=O)O)=C[C@@H]1N=C(N)N | 7.14% [at 53 µM] (inactive) | –
25 | CC12CCC(C(=O)C1=O)C2(C)C (stereo not given) | -5.88% (inactive) | –
26 | N[C@H](C(=O)O)[C@@H](O)c1ccc(O)c(O)c1 | 1.22% [at 53 µM] (inactive) | –
27 | CN1CC(=O)N/C1=N/C(=O)Nc1cccc(Cl)c1 | -1.75% [at 53 µM] (inactive) | –
28 | C=C(C)C(=O)OCC(O)CO (stereo not given) | 11.2% [at 53 µM] (inactive) | –
29 | CCCC[N+](C)(CCCC)CCCC | -7.55% (inactive) | –
30 | CCC(=O)OCc1ccccc1 | -0.839% (inactive) | –
31 | CC(=O)O[C@@]12CO[C@@H]1C[C@H](O)[C@@]1(C)C(=O)[C@H](O)C3=C(C)[C@@H](OC(=O)[C@H](O)[C@@H](NC(=O)OC(C)(C)C)c4ccccc4)C[C@@](O)([C@@H](OC(=O)c4ccccc4)[C@H]21)C3(C)C | -1.53% [at 53 µM] (inactive) | –
32 | CC(C)(C)OC(=O)c1cccc(N)c1 | – | 32.6 µM (active)
33 | COCCOCC(OC)OC | 9.82% [at 53 µM] (inactive) | –
34 | CC(C)c1ccc2ncccc2c1 | -8.85% (inactive) | –
35 | CCCCOC(=O)CCC(C)=O | -1.06% (inactive) | –
36 | CC(C)(N)C#N | -6.52% (inactive) | –
37 | CC(=O)c1ccccc1[N+](=O)[O-] | 12.2% (inactive) | –
38 | CC(C)(C)c1ccc(-c2ccc(C(C)(C)C)cc2)cc1 | -7.41% (inactive) | –
39 | Cc1coc2ccccc2c1=O | -3.77% [at 53 µM] (inactive) | –
40 | CCCc1nn(C)c2c(=O)[nH]c(-c3cc(S(=O)(=O)N4CCN(C)CC4)ccc3OCC)nc12 | – | 30.9 µM (active)

From PubChem BioAssay (Tox21)
